# Screening data as filed in PubChem BioAssay.
# Cruzain inh Det: qHTS Assay for Promiscuous and Specific Inhibitors of Cruzain (with detergent) | Cruzipain (Trypanosoma cruzi), P25779 | purified cruzain, Z-FR-AMC fluorescence, 0.01% Triton | Potency, µM, inactives show max response, negative = inhibition, most hits filed as inhibitors | 0.43% of 200,000 active | AID 1478, 2009;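 note: plate controls were neutral wells for no effect and buffer without enzyme for full effect; nearly all actives have a fitted effect of over 40% in size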
# Target sequence (P25779 123-467 limits assumed): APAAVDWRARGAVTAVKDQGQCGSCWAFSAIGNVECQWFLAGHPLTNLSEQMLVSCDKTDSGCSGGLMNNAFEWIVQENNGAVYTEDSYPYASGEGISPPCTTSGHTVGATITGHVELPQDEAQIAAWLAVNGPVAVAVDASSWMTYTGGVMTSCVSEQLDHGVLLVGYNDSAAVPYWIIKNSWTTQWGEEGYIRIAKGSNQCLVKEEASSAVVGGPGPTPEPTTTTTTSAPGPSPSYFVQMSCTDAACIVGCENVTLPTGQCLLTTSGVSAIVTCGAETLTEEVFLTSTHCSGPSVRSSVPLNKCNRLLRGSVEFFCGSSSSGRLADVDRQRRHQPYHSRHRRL
#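 Read-out: AMC fluorescence (360 nm excitation, 450 nm emission), four reads over 2 min, first-to-third difference used. Conditions: cruzain 1.5 nM, Z-FR-AMC 2 uM, pH 5.5 acetate, 5 mM DTT, 0.01% Triton X-100.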
# Cruzain noTriton: qHTS Assay for Promiscuous and Specific Inhibitors of Cruzain (without detergent); purified cruzain, Z-FR-AMC fluorescence, no detergent; 2.3% of 200,000 active; AID 1476, 2009; Potency, µM, inactives show max response, negative = inhibition, usual class: inhibitors;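 note: plate controls were enzyme without inhibitor for no effect and buffer without enzyme for full effect; nearly all actives have a fitted effect of over 40% in size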
#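 Detergent-free condition (0.00005% Triton X-100) in acetate buffer pH 5.5 with DTT. 1.5 nM enzyme and compound were pre-mixed 15 min, then 2 uM Z-FR-AMC substrate added; reaction progress from fluorescence change between first and third reads (60 s).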
# The depositor's hits bear a star; ? = inconclusive. Shown are actives, neighbours in structure and some others; about 2.5% of the full set was active somewhere. Calls come from the whole dose curve; as a rule, active = well fitted curve in the direction sought with a large enough effect; inconclusive = small, poorly fitted or top-dose-only effect, or another doubt; inactive = no such curve, though single readings can be large; an effect the other way counts as inactive or inconclusive. Potency is the fitted concentration of half-maximal effect.
SMILES,Cruzain inh Det,Cruzain noTriton
O=C(COC(=O)CSc1cc(Cl)ccc1Cl)Nc1ncc(C(F)(F)F)cc1Cl,-23.4%,-6.3%
COc1cccc(-c2csc(-c3c(N)c(C(=O)c4ccc5c(c4)OCO5)n4ccccc34)n2)c1,-2.1%,3.16µM*
COc1ccccc1N1CCN(C(=O)c2ccc3nc(-c4ccco4)c(-c4ccco4)nc3c2)CC1,12.6µM*,?
COc1ccc(CNC(=O)c2cc(Nc3ccc(C)cc3C)nc3ccccc23)cc1,-10.5%,9.0%
O=C(CSc1oc(-c2ccc(F)cc2)nc1S(=O)(=O)c1ccccc1)c1ccc(Cl)cc1,-4.5%,31.6µM*
Cc1ccc(-n2ncc(C(=O)NCCc3c[nH]c4ccccc34)c2C2CCN(C(=O)OC(C)(C)C)CC2)cc1C,-1.5%,-15.0%
COc1ccc(CC(=O)Nc2cccc(-c3csc(C)n3)c2)cc1,-7.1%,-16.3%
O=C(NCc1nc2ccccc2n1Cc1ccccc1Cl)c1ccccc1,-8.5%,4.1%
Cc1cc(Br)c(OCc2ccc(C(=O)N/N=C3\CC(=O)CC(C)(C)C3)cc2)c(Br)c1,-1.0%,10µM*
COc1ccc(CCNC(=O)c2c(Nc3ccccc3C)sc(C(=O)c3ccccc3)c2N)cc1OC,-2.1%,?
CN(C)c1ccc(/C=C/C(O)=C2/C(=O)N(C)C3(C)CC2c2ccccc2O3)cc1 (stereo unspecified),-9.4%,20µM*
CCn1c(CN2CCCCC2)nc2cc(NC(=O)c3cccc([N+](=O)[O-])c3)ccc21,-5.9%,-2.4%
COc1ccc(C(=O)/C=C/c2cn(CC(O)CN3CCc4ccccc43)c3ccccc23)cc1OC (stereo unspecified),-4.6%,-25.7%
Cn1cccc1/C=N/NC(=O)c1cc(-c2cccs2)nc2ccccc12,-9.1%,-20.4%
CC(C)OCCCNC(=O)CSc1c2c(nc3ccc(Cl)cc13)CCCC2,-14.9%,-15.5%
CCC(=O)Nc1ccc(C)cc1-c1nc2ccccc2n(C(C)C(=O)Nc2ccccc2CC)c1=O (stereo unspecified),-1.6%,3.8%
COc1cc(NC(=O)c2cc(C)nc3c2c(C)nn3-c2ccccc2Cl)cc(OC)c1,-4.5%,?
COc1ccc(CNC(=O)Cc2c(C)c3ccc(O)cc3oc2=O)cc1,-22.8%,25.1µM*
c1ccc2[nH]c(CSc3nc4ccccc4s3)nc2c1,?,15.8µM*
COc1cccc(C(=O)NCC(=O)OCc2cc(=O)n3nc(C)sc3n2)c1,-0.9%,14.1%
COc1ccccc1CNC(=O)CCC1N=C2c3ccccc3N=C(SCc3ccc(C)cc3C)N2C1=O (stereo unspecified),-9.3%,-3.4%
CCSc1ncc(Cl)c(C(=O)N(Cc2ccccc2Cl)C2CCS(=O)(=O)C2)n1 (stereo unspecified),-4.9%,0.0%
Nc1nnc(SCC(=O)c2ccc3ccccc3c2)s1,-4.8%,31.6µM*
CCCOc1ccc(/C=N/Nc2cccc([N+](=O)[O-])c2)c(O)c1,-4.9%,?
COc1cccc(-n2c(SCC(=O)Nc3cccc(C)c3)nc3c([nH]c4ccccc43)c2=O)c1,-0.5%,31.6µM*
SMILES,Cruzain inh Det,Cruzain noTriton
Cc1nc2nc(SCC(=O)NCCc3ccc(Cl)cc3)nn2c(C)c1Cc1ccccc1,-5.5%,?
Cc1ccc(Cc2nc3ccccc3nc2SCC(=O)N2CCCCC2C)cc1 (stereo unspecified),-6.0%,-0.7%
O=C(Nc1nnc(-c2ccc(Cl)cc2)o1)NC1CCCCC1,8.7%,25.1µM*
CC(C)C(NC(=O)c1ccco1)C(=O)NCC(c1ccco1)N1CCCCC1 (stereo unspecified),14.1µM*,?
COc1ccc(-c2ccc(C#N)c(SCC(=O)NCCc3ccccc3)n2)cc1OC,3.4%,0.5%
CCc1ccccc1Nc1nn2c(=O)c3ccc(C(=O)Nc4ccc(OC)cc4)cc3nc2s1,-2.3%,-20.3%
CCCN(CCC)C(=O)Cn1c(=O)n(-c2ccccc2)c(=O)c2c3c(sc21)CCCC3,-2.5%,-6.9%
O=C(Nc1ccc(Cl)cc1)Nc1nnc(CSCc2ccccc2Cl)s1,-1.3%,6.31µM*
CNC(=S)N/N=C/c1ccc(OCC(=O)Nc2c(C)cc(C)cc2C)c(OC)c1,-6.4%,4.1%
Cc1ccc(Cl)cc1N1CCN(C(=O)c2ccc3c(Cl)c4c(nc3c2)CCCC4)CC1,-1.9%,-3.7%
O=[N+]([O-])c1cc(-c2cnc3ccccc3n2)ccc1Oc1ccc(Br)cc1,-0.2%,25.1µM*
COCCn1c(C)cc(C2=NNC(=Nc3ccccc3F)SC2)c1C,-4.0%,-22.6%
Cc1cc(C(=O)CSc2nnc(NCc3ccccc3)s2)c(C)n1C,-1.4%,-12.4%
COc1ccc(CNC(=O)c2cc3c(-c4ccccc4F)nn(C)c3s2)cc1,-3.7%,-1.4%
COc1ccc(OC)c(S(=O)(=O)Nc2cc3c(C(C)=O)c(C)oc3c3ccccc23)c1,-5.7%,-7.8%
